Source: the supplement of paper PMC10849652
Of roughly 7,900 targets only a part is listed; those with a hit were picked by preference. About 0.6% of all pairs of compound and target were hits.

Legend:
Assay in all cases: log2 fold change, soluble protein after heating vs DMSO (PISA); higher = thermal stabilisation; K562 cells, 10 uM, 30 min; active = over 0.2 and 3.5 SD of the protein, either way, in both replicates (recomputed)
erlotinib = compound: C#Cc1cccc(Nc2ncnc3cc(OCCOC)c(OCCOC)cc23)c1 [erlotinib]
In short: (§1)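 K562 cells at 2×10^6 cells/mL were treated for 30 min with 10 μM compound, and aliquots were heated for 3 min over 48°C-58°C before pooling. Extraction used PBS with 0.5% NP-40 at 4°C, and soluble protein was the supernatant after 21,000xg for 90 min, measured by TMTpro 16plex LC-MS/MS with channel sums equalised. Thermal stability values, relative to control samples and from duplicates, are log2 fold changes.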

[1] = compound: C/C(=N\NC(=O)C1=CC(=CC=C1)S(=O)(=O)N2CCOCC2)/C3=C(C=CC(=C3)Cl)O
In short: as §1

[2] = compound: C1=CC(=C(C=C1Cl)C2=NC3=NC=CN=C3C(=N2)NC4=CC=NC=C4)F
In short: as §1

[3] = compound: C1=CC(=CC=C1C2=NC3=C(N2)C=C(C=C3)C(=O)N)OC4=CC=C(C=C4)Cl
In short: as §1

[4] = compound: C1=CC2=C(C=CC(=C2)/C=C\3/C(=O)NC(=NCC4=CC=CS4)S3)N=C1
In short: as §1

[5] = compound: C1=CC2=NC=CN=C2C=C1/C=C/3\C(=O)NC(=O)S3
In short: as §1

[6] = compound: C1=CC=C(C=C1)C2=NC(=C(N2)C3=CC=NC=C3)C4=CC(=C(C=C4)Cl)O
In short: as §1

[7] = compound: C1=CC=C2C(=C1)C3=NNC4=CC=CC(=C43)C2=O
In short: as §1

[8] = compound: C1CCN(C1)C(=O)NC2=CC=CC(=C2)NC3=NC=C(C(=N3)NCCC4=CN=CN4)Br
In short: as §1

[9] = compound: C1CN(CCC1(CC2=CC=C(C=C2)Cl)N)C3=NC=NC4=C3C=CN4
In short: as §1

IRAK-1-4 Inhibitor I = compound: C1COCCN1CCN2C3=CC=CC=C3N=C2NC(=O)C4=CC(=CC=C4)[N+](=O)[O-] [IRAK-1-4 Inhibitor I]
In short: as §1

ibrutinib = compound: C=CC(=O)N1CCC[C@@H](n2nc(-c3ccc(Oc4ccccc4)cc3)c3c(N)ncnc32)C1 [ibrutinib]
In short: as §1

[10] = compound: CC(=O)c1cnc2ccc(-c3cc(Cl)c(O)c(Cl)c3)nc2c1N[C@H]1CC[C@H](CN(C)C)CC1
In short: as §1

ralimetinib = compound: CC(C)(C)Cn1c(N)nc2ccc(-c3[nH]c(C(C)(C)C)nc3-c3ccc(F)cc3)nc21 [ralimetinib]
In short: as §1

[11] = compound: CC(C)(O)CC(=O)NCCn1ccc2ncnc(Nc3ccc(Oc4cccc(C(F)(F)F)c4)c(Cl)c3)c21
In short: as §1

[12] = compound: CC(C)C1=C2N=C(C=C(N2N=C1)NCC3=CC=CC=C3)NCCCCCCN
In short: as §1

[13] = compound: CC(C)C[C@@H](C=O)NC(=O)[C@H](CC(C)C)NC(=O)[C@H](CC(C)C)NC(=O)OCc1ccccc1
In short: as §1

pinometostat = compound: CC(C)N(C[C@H]1O[C@@H](n2cnc3c(N)ncnc32)[C@H](O)[C@@H]1O)[C@H]1C[C@@H](CCc2nc3cc(C(C)(C)C)ccc3[nH]2)C1 [pinometostat]
In short: as §1

[14] = compound: CC1=C(C(CC(=O)N1)C2=CC=C(C=C2)C(F)(F)F)C(=O)NC3=C(C=C4C(=C3)C=NN4)F
In short: as §1

[15] = compound: CC1=C(C2=C(C=C1)C(=O)C3=CC=CC=C3N2CCCN)C
In short: as §1

Measured: log2 fold change

PLCB3 (UniProt Q01970)
UniProt Q01970, sequence (Q01970 whole entry, looked up): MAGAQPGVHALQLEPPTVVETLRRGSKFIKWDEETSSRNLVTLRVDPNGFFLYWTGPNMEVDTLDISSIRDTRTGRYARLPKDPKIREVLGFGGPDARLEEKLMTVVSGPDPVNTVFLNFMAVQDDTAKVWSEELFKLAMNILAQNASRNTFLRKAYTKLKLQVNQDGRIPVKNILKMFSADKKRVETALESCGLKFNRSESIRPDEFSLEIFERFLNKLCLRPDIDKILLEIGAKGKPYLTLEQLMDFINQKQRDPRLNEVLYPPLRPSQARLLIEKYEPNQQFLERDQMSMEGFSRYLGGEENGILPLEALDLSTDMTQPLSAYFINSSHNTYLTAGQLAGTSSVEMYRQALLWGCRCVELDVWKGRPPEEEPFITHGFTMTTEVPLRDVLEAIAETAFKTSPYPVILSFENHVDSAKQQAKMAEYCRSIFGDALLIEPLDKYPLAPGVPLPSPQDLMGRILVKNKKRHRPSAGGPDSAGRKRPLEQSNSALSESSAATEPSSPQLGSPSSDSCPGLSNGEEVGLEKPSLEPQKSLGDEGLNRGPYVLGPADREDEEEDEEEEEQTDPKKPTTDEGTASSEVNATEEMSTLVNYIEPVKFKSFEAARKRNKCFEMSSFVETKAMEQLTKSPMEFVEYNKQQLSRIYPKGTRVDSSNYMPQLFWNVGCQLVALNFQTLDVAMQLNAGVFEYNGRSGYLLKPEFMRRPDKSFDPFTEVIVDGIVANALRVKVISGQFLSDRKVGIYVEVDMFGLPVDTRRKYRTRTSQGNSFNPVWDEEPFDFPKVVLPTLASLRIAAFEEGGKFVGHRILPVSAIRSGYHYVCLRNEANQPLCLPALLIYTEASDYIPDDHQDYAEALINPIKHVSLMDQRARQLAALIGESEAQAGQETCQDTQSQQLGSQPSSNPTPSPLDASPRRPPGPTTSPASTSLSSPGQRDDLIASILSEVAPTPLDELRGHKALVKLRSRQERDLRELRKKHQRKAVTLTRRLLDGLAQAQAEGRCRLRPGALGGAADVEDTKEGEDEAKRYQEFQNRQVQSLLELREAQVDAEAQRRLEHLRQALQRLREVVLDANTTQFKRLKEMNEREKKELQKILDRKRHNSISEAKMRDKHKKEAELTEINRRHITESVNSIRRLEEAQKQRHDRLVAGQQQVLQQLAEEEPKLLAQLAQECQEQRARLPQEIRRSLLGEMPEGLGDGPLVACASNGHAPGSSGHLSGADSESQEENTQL
inactive: erlotinib -0.004 | [1] 0.028 | [2] 0.005 | [3] 0.023 | [4] 0.054 | [5] 0.016 | [6] -0.011 | [7] 0.034 | [8] -0.057 | [9] -0.07 | IRAK-1-4 Inhibitor I -0.013 | ibrutinib -0.026 | [10] -0.017 | ralimetinib 0.014 | [11] -0.064 | [12] -0.138 | [13] -0.003 | pinometostat 0.01 | [14] -0.022 | [15] 0.004

PISD (UniProt Q9UG56)
inactive: erlotinib -0.021 | [1] -0.055 | [2] 0.026 | [3] 0.089 | [4] 0.034 | [5] 0.023 | [6] 0.02 | [7] 0.058 | [8] 0.009 | [9] -0.004 | IRAK-1-4 Inhibitor I -0.013 | ibrutinib -0.038 | [10] -0.068 | ralimetinib 0.02 | [11] -0.066 | [12] 0.001 | [13] 0.005 | pinometostat -0.013 | [14] -0.039 | [15] 0.147

PI4K2A (UniProt Q9BTU6)
UniProt Q9BTU6, sequence (Q9BTU6 whole entry, looked up): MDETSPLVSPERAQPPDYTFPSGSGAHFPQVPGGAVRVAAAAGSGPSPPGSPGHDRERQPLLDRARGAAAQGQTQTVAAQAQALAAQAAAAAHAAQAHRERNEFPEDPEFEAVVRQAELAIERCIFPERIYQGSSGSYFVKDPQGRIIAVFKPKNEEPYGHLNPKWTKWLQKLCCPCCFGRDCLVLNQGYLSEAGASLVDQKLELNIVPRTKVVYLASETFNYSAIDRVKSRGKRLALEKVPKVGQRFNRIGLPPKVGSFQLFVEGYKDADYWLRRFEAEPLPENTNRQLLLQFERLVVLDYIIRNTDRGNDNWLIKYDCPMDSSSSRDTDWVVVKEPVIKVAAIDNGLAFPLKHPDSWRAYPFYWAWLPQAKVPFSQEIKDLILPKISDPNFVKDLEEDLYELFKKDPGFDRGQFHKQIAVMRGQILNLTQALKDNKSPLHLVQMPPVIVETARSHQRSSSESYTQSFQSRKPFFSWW
inactive: erlotinib -0.037 | [1] -0.01 | [2] 0.01 | [3] 0.019 | [4] 0.021 | [5] 0.071 | [6] -0.029 | [7] 0.01 | [8] -0.002 | [9] 0.046 | IRAK-1-4 Inhibitor I 0.01 | ibrutinib -0.018 | [10] -0.026 | ralimetinib -0.072 | [11] -0.062 | [12] -0.158 | [13] -0.002 | pinometostat -0.024 | [14] -0.005 | [15] -0.006

PRPF40A (UniProt O75400)
active: [12] -0.411
inactive: erlotinib 0.082 | [1] 0.083 | [2] -0.087 | [3] 0.012 | [4] 0.032 | [5] 0.007 | [6] -0.037 | [7] -0.135 | [8] -0.129 | [9] -0.124 | IRAK-1-4 Inhibitor I -0.093 | ibrutinib -0.085 | [10] -0.149 | ralimetinib 0.095 | [11] -0.022 | [13] 0.043 | pinometostat -0.041 | [14] -0.034 | [15] 0.13

PLSCR1 (UniProt O15162)
UniProt O15162, sequence (O15162 whole entry, looked up): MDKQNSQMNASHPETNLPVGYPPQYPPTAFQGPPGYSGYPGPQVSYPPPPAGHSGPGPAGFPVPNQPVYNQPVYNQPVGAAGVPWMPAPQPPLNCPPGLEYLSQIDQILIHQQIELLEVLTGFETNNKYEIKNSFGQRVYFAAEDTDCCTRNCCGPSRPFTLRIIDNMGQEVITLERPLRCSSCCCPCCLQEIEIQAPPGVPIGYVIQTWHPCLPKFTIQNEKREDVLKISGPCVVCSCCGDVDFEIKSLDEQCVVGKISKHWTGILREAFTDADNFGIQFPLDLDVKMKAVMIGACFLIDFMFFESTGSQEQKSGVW
inactive: erlotinib -0.023 | [1] 0.03 | [2] 0.089 | [3] 0.077 | [4] -0.004 | [5] 0.022 | [6] 0.061 | [7] -0.04 | [8] -0.008 | [9] 0.05 | IRAK-1-4 Inhibitor I -0.003 | ibrutinib 0.002 | [10] -0.025 | ralimetinib -0.046 | [11] 0.047 | [12] 0.031 | [13] -0.036 | pinometostat -0.015 | [14] -0.011 | [15] 0.031

PITRM1 isoform 2 (UniProt Q5JRX3)
active: ralimetinib 0.239
inactive: erlotinib -0.004 | [1] -0.008 | [2] 0.012 | [3] 0.005 | [4] 0.118 | [5] 0.007 | [6] 0.041 | [7] 0.03 | [8] 0.023 | [9] 0.153 | IRAK-1-4 Inhibitor I 0.045 | ibrutinib -0.045 | [10] -0.046 | [11] -0.173 | [12] -0.026 | [13] 0.062 | pinometostat -0.042 | [14] -0.013 | [15] 0.006

RAB11FIP1 (UniProt Q6WKZ4)
inactive: erlotinib 0.004 | [1] 0.074 | [2] 0.078 | [3] -0.039 | [4] 0.02 | [5] -0.004 | [6] 0.031 | [7] 0.009 | [8] -0.049 | [9] 0.027 | IRAK-1-4 Inhibitor I 0.014 | ibrutinib -0.009 | [10] -0.067 | ralimetinib 0.023 | [11] -0.016 | [12] -0.118 | [13] -0.004 | pinometostat 0.059 | [14] -0.021 | [15] 0.041

PARG (UniProt Q86W56)
UniProt Q86W56, sequence (Q86W56 whole entry, looked up): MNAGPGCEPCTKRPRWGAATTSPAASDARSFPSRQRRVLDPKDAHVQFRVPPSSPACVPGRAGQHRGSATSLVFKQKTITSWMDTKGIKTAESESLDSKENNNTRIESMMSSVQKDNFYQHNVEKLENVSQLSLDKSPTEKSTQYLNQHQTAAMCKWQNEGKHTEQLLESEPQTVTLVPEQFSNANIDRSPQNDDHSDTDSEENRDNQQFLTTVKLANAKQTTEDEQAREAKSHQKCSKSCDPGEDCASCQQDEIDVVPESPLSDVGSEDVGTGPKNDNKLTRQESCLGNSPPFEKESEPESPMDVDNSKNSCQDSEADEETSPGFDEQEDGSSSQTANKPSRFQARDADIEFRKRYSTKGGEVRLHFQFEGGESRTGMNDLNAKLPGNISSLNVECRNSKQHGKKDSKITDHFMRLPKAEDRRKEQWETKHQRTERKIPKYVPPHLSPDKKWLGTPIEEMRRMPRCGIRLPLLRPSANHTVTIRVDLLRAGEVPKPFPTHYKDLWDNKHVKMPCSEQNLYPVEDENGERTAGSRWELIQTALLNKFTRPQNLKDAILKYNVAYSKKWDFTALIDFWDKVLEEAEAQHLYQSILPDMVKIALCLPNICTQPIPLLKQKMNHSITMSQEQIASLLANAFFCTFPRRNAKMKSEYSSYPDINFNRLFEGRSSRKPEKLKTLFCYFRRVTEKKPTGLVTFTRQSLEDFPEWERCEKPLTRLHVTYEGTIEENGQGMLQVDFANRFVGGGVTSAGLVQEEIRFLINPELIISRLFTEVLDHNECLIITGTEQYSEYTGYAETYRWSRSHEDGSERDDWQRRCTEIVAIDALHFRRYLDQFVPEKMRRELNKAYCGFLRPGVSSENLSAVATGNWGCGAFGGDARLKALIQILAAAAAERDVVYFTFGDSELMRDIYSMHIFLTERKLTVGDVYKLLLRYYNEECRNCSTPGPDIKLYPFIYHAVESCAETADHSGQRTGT
active: [15] 0.331
inactive: erlotinib 0.063 | [1] 0.067 | [2] 0.034 | [3] -0.015 | [4] 0.063 | [5] 0.059 | [6] 0.043 | [7] 0.063 | [8] -0.079 | [9] -0.071 | IRAK-1-4 Inhibitor I -0.047 | ibrutinib -0.022 | [10] -0.124 | ralimetinib 0.045 | [11] -0.075 | [12] -0.203 | [13] 0.043 | pinometostat 0.059 | [14] 0.001

PSMD3 (UniProt O43242)
inactive: erlotinib -0.074 | [1] -0.05 | [2] -0.072 | [3] 0.002 | [4] -0.022 | [5] -0.028 | [6] 0.008 | [7] 0.033 | [8] -0.012 | [9] -0.066 | IRAK-1-4 Inhibitor I -0.025 | ibrutinib -0.031 | [10] 0.044 | ralimetinib 0.023 | [11] -0.033 | [12] 0.01 | pinometostat 0.067 | [14] 0.016 | [15] 0.039
active: [13] -0.22

PRMT8 (UniProt Q9NR22)
UniProt Q9NR22, sequence (Q9NR22 whole entry, looked up): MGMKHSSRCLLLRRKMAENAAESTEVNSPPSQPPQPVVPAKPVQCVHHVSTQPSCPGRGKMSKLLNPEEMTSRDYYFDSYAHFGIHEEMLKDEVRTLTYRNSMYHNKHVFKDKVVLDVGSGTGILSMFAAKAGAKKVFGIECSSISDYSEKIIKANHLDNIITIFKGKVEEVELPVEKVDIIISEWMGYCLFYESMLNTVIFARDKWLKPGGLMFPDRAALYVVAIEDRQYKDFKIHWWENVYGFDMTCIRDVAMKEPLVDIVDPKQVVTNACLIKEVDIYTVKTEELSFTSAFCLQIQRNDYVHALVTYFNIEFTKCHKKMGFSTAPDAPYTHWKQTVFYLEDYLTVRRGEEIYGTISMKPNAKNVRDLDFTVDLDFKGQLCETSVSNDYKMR
inactive: erlotinib -0.008 | [1] 0.03 | [2] 0.159 | [3] -0.067 | [4] 0.099 | [5] -0.005 | [6] 0.122 | [7] 0.042 | [8] 0.012 | [9] 0.028 | IRAK-1-4 Inhibitor I 0.045 | ibrutinib -0.004 | [10] -0.012 | ralimetinib 0.098 | [11] -0.014 | [12] 0.001 | [13] -0.073 | pinometostat 0.026 | [14] -0.027 | [15] 0.101

PRPF3 (UniProt O43395)
inactive: erlotinib 0.06 | [1] 0.144 | [2] 0.069 | [3] -0.02 | [4] 0.015 | [5] 0.019 | [6] 0.057 | [7] 0 | [8] -0.07 | [9] 0.053 | IRAK-1-4 Inhibitor I -0.018 | ibrutinib -0.038 | [10] -0.179 | ralimetinib -0.008 | [11] -0.055 | [12] -0.205 | [13] -0.001 | pinometostat 0 | [14] 0 | [15] -0.2

PTGES3 (UniProt Q15185)
UniProt Q15185, sequence (Q15185 whole entry, looked up): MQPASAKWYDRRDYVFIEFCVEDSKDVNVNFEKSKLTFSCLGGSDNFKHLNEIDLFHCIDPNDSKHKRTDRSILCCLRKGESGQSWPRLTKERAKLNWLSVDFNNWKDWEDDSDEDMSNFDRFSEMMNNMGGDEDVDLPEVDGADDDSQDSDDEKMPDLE
inactive: erlotinib 0.005 | [1] 0.095 | [2] 0.079 | [3] -0.05 | [4] 0.019 | [5] 0.007 | [6] 0.043 | [7] -0.014 | [8] -0.014 | [9] -0.049 | IRAK-1-4 Inhibitor I 0.04 | ibrutinib 0 | [10] -0.01 | ralimetinib 0.017 | [11] -0.103 | [12] -0.247 | [13] -0.079 | pinometostat -0.081 | [14] 0.008 | [15] -0.202

PEA15 isoform 2 (UniProt Q15121)
UniProt Q15121, sequence (Q15121 whole entry, looked up): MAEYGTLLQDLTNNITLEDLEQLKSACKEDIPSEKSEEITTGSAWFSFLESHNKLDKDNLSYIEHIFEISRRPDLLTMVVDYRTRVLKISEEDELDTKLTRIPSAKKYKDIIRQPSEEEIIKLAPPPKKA
inactive: erlotinib 0.001 | [1] 0.042 | [2] 0.056 | [3] 0.026 | [4] -0.014 | [5] 0.055 | [6] -0.006 | [7] 0.072 | [8] 0.016 | [9] -0.064 | IRAK-1-4 Inhibitor I 0.025 | ibrutinib -0.024 | [10] 0.054 | ralimetinib 0.007 | [11] -0.079 | [12] -0.045 | [13] -0.046 | pinometostat -0.004 | [14] 0.007 | [15] 0.038

PRKCB isoform 2 (UniProt P05771)
inactive: erlotinib 0.038 | [1] 0.031 | [2] 0.038 | [3] 0 | [4] 0.086 | [5] 0.004 | [6] 0.021 | [7] 0.037 | [8] 0 | [9] -0.067 | IRAK-1-4 Inhibitor I 0.027 | ibrutinib -0.009 | ralimetinib 0.022 | [11] -0.057 | [12] -0.049 | [13] 0.028 | pinometostat 0.014 | [14] 0.013 | [15] -0.025
active: [10] -0.373

POLR3B (UniProt Q9NW08)
UniProt Q9NW08, sequence (Q9NW08 whole entry, looked up): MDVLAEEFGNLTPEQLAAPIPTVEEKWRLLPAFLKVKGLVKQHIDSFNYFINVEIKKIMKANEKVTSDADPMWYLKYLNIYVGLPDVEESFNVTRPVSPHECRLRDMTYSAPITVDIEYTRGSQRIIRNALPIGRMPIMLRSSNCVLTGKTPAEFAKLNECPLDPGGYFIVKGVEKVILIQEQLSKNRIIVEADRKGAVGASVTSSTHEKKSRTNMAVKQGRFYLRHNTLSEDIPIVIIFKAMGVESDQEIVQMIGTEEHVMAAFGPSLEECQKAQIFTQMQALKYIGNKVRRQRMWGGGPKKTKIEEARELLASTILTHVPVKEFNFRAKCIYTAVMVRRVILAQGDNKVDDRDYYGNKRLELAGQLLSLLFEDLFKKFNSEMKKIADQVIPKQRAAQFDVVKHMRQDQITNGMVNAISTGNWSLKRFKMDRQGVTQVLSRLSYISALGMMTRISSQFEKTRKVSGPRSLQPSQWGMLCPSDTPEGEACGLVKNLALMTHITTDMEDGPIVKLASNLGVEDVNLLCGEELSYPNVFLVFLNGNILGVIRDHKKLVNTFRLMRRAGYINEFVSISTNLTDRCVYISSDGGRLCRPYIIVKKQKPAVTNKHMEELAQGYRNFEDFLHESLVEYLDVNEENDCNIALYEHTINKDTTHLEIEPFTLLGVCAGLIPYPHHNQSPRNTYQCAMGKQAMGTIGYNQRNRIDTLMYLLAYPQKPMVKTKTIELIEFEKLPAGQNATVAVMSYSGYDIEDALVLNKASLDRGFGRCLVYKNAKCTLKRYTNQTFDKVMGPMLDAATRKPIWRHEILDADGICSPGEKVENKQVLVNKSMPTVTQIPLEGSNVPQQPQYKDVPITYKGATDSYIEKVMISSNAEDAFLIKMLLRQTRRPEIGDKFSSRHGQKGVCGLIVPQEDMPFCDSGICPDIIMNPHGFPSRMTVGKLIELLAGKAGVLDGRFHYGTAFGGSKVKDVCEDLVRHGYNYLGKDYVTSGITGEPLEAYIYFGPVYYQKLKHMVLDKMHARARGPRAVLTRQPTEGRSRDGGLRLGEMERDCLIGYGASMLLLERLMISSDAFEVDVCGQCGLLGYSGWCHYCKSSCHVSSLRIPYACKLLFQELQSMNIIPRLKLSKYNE
active: [15] 0.297
inactive: erlotinib -0.022 | [1] -0.027 | [2] -0.003 | [3] -0.09 | [4] 0.004 | [5] 0.022 | [6] 0.025 | [7] -0.018 | [8] 0.194 | [9] -0.088 | IRAK-1-4 Inhibitor I -0.121 | ibrutinib -0.048 | [10] 0.044 | ralimetinib 0.052 | [11] -0.116 | [12] -0.183 | [13] 0.055 | pinometostat 0.115 | [14] -0.035

PBK (UniProt Q96KB5)
inactive: erlotinib 0.103 | [1] 0.117 | [2] -0.054 | [3] -0.037 | [4] 0.083 | [5] 0.028 | [6] 0.067 | [7] 0.016 | [8] -0.052 | [9] -0.105 | IRAK-1-4 Inhibitor I -0.142 | ibrutinib -0.059 | [10] 0 | ralimetinib 0.111 | [11] -0.144 | [12] -0.286 | [13] 0.06 | pinometostat 0.071 | [14] -0.011 | [15] -0.08
